Results published in article PMC5540273 (PLoS ONE, 2017).

Experiments:
Conditions in all cases: concentration: 1 μM, replicates: in singlicate; n = 1
PAK3 = test system: PAK3
PAK4 = test system: PAK4
PAK6 = test system: PAK6
PAK7 = test system: PAK7
PCTK1 = test system: T1, PCTK1
T1 construct: gene CDK16

PCTK2 = test system: T2, PCTK2
T2 construct: gene CDK17

PCTK3 = test system: T3, PCTK3
T3 construct: gene CDK18

PDGFRA = test system: PDGFRA
PDGFRB = test system: PDGFRB
PDPK1 = test system: PDPK1
PFTAIRE2 = test system: PFTAIRE2
PFTK1 = test system: T4, PFTK1
T4 construct: gene CDK14

PHKG1 = test system: PHKG1
PHKG2 = test system: PHKG2
PIK3C2B = test system: PIK3C2B
PIK3C2G = test system: PIK3C2G
PIK3CA = test system: PIK3CA
PIK3CB = test system: PIK3CB
PIK3CD = test system: PIK3CD
PIK3CG = test system: PIK3CG
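Also: KINOMEscan kinase panel screen.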

SMILES | %Inh (PAK3) [%] | %Inh (PAK4) [%] | %Inh (PAK6) [%] | %Inh (PAK7) [%] | %Inh (PCTK1) [%] | %Inh (PCTK2) [%] | %Inh (PCTK3) [%] | %Inh (PDGFRA) [%] | %Inh (PDGFRB) [%] | %Inh (PDPK1) [%] | %Inh (PFTAIRE2) [%] | %Inh (PFTK1) [%] | %Inh (PHKG1) [%] | %Inh (PHKG2) [%] | %Inh (PIK3C2B) [%] | %Inh (PIK3C2G) [%] | %Inh (PIK3CA) [%] | %Inh (PIK3CB) [%] | %Inh (PIK3CD) [%] | %Inh (PIK3CG) [%]
COc1ccc(Nc2nccc(N3CCC(NC(=O)C(C)c4ccc(Cl)cc4)C3)n2)cc1 (stereo not shown) [GSK1379735] | 71 | 0 | 0 | 6 | 0 | 10 | 9 | 0 | 34 | 4 | 0 | 28 | 4 | 0 | 0 | 0 | 0 | 0 | 0 | 0
COc1cc2ncnc(Nc3cccc(Br)c3)c2cc1OC.Cl [GI230329] | 0 | 0 | 0 | 12 | 0 | 0 | 2 | 0 | 16 | 11 | 14 | 16 | 15 | 0 | 8 | 0 | 0 | 2 | 0 | 0
O=C1NC(=O)C(c2ccc(Cl)cc2)=C1Nc1cccc(Cl)c1 [SB-317651] | 14 | 18 | 0 | 0 | 0 | 15 | 12 | 9 | 0 | 0 | 0 | 1 | 0 | 0 | 13 | 0 | 9 | 96.7 | 0 | 38
COC(=O)c1cccc(NC(=O)NC2CCN(c3ccnc(Nc4ccc(F)cc4)n3)C2)c1 (stereo not shown) [GSK1379725] | 0 | 0 | 0 | 0 | 10 | 0 | 12 | 0 | 36 | 0 | 5 | 16 | 0 | 0 | 0 | 0 | 0 | 0 | 0 | 0
Fc1ccc(-c2nc[nH]c2-c2ccncc2)cc1 [SB-217360] | 0 | 13 | 2 | 0 | 0 | 0 | 0 | 0 | 0 | 0 | 12 | 0 | 0 | 3 | 0 | 0 | 12 | 0 | 0 | 0
CCCCc1nn2ncccc2c1-c1ccnc(NC2CC2)n1 [GW684374] | 0 | 0 | 0 | 0 | 7 | 0 | 15 | 0 | 68 | 0 | 13 | 18 | 0 | 0 | 0 | 0 | 0 | 0 | 0 | 0
CS(=O)(=O)CCNCc1nc(-c2ccc3ncnc(Nc4ccc5c(cnn5Cc5ccccc5)c4)c3c2)cs1.Cl.Cl [GW569716] | 22 | 0 | 0 | 0 | 0 | 0 | 16 | 0 | 10 | 0 | 0 | 6 | 0 | 0 | 53 | 0 | 0 | 0 | 1 | 0
COc1ccc(CSc2nnc(-c3ccc4nccn4c3)o2)cc1C(F)(F)F | 0 | 16 | 35 | 22 | 13 | 8 | 3 | 28 | 0 | 0 | 0 | 4 | 0 | 0 | 21 | 12 | 15 | 11 | 29 | 32
O=c1cc(N2CCOCC2)nc2n(Cc3cccc(Cl)c3Cl)c3ccccc3n12 [GSK2299009] | 42 | 0 | 21 | 12 | 8 | 8 | 20 | 0 | 51 | 0 | 29 | 19 | 7 | 3 | 0 | 0 | 7 | 97.5 | 3 | 1
Cc1ccc(NC(=O)Nc2ccccc2)cc1-c1ccc(C(=O)Nc2ccncc2)cc1 [GSK1398471] | 11 | 0 | 0 | 1 | 4 | 0 | 21 | 49 | 100 | 26 | 25 | 27 | 0 | 2 | 27 | 0 | 29 | 0 | 0 | 14
CC(=O)c1c(C)c2cnc(Nc3ccc(N4CCNCC4)cn3)nc2n(C2CCCC2)c1=O | 6 | 0 | 0 | 0 | 0 | 10 | 8 | 0 | 0 | 0 | 0 | 5 | 10 | 12 | 0 | 0 | 3 | 0 | 0 | 12
Cc1ccc(NC(=O)Nc2ccc(Cl)cc2)cc1-c1ccc(C(=O)Nc2ccncc2)cc1 [GSK1398472] | 21 | 0 | 0 | 0 | 5 | 0 | 0 | 10 | 99.7 | 0 | 0 | 12 | 0 | 0 | 0 | 0 | 0 | 36 | 0 | 0
CC(C)c1ccc(O)cc1Nc1ccnc2ccc(C(F)(F)F)cc12 [GW482059] | 0 | 0 | 0 | 0 | 2 | 0 | 0 | 3 | 10 | 18 | 1 | 0 | 0 | 0 | 0 | 15 | 0 | 0 | 25 | 0
CNc1cc(-c2ccc3c(N)n[nH]c3c2)nc(N)n1 [GSK2224810] | 0 | 0 | 0 | 17 | 0 | 16 | 0 | 0 | 44 |  | 0 | 18 | 0 | 18 | 0 | 0 | 0 | 9 | 1 | 5
COc1cccc(CNC(=O)NC2CCN(c3ccnc(Nc4ccc(F)cc4)n3)C2)c1 (stereo not shown) [GSK1379723] | 38 | 0 | 0 | 0 | 10 | 0 | 14 | 7 | 15 | 0 | 7 | 0 | 0 | 26 | 0 | 0 | 0 | 0 | 2 | 0
FC(F)(F)c1ccccc1-c1cc(-c2c[nH]nc2-c2ccccn2)ccn1 [GW679396] | 8 | 0 | 3 | 0 | 0 | 10 | 7 | 0 | 19 | 18 | 10 | 14 | 3 | 4 | 0 | 0 | 0 | 18 | 0 | 3

SMILES | %Inh (PAK3) [%] | %Inh (PAK4) [%] | %Inh (PAK6) [%] | %Inh (PAK7) [%] | %Inh (PCTK1) [%] | %Inh (PCTK2) [%] | %Inh (PCTK3) [%] | %Inh (PDGFRA) [%] | %Inh (PDGFRB) [%] | %Inh (PDPK1) [%] | %Inh (PFTAIRE2) [%] | %Inh (PFTK1) [%] | %Inh (PHKG1) [%] | %Inh (PHKG2) [%] | %Inh (PIK3C2B) [%] | %Inh (PIK3C2G) [%] | %Inh (PIK3CA) [%] | %Inh (PIK3CB) [%] | %Inh (PIK3CD) [%] | %Inh (PIK3CG) [%]
CSc1ccc(-c2nc3n(c2-c2ccncc2)CCC3)cc1 [SKF-105561] | 0 | 0 | 0 | 0 | 3 | 5 | 0 | 28 | 0 | 0 | 1 | 2 | 5 | 0 | 19 | 21 | 0 | 0 | 0 | 23
Cc1ccccc1-c1cc(-c2c[nH]nc2-c2ccccn2)ccn1 [GW680061] | 0 | 0 | 0 | 0 | 2 | 7 | 20 | 0 | 41 | 0 | 0 | 0 | 0 | 0 | 0 | 0 | 0 | 0 | 4 | 0
COc1ccc(CSc2nnc(-c3ccc4ncsc4c3)o2)cc1C(F)(F)F | 9 | 0 | 9 | 1 | 0 | 0 | 0 | 0 | 0 | 10 | 0 | 0 | 0 | 15 | 0 | 0 | 0 | 12 | 0 | 5
Cl.Cl.Cl.N#Cc1ccc(CCNc2nccc(-c3cccc(CN4CCNCC4)c3)n2)cc1 [GSK2137462] | 6 | 0 | 8 | 12 | 0 | 0 | 0 | 0 | 34 | 8 | 16 | 14 | 25 | 23 | 0 | 0 | 1 | 13 | 0 | 12
CC(=O)c1cccc(NC(=O)NC2CCN(c3ccnc(Nc4ccc(F)cc4)n3)C2)c1 (stereo not shown) [GSK1379710] | 0 | 0 | 0 | 20 | 8 | 19 | 24 | 10 | 43 | 0 | 26 | 14 | 0 | 1 | 0 | 0 | 0 | 0 | 24 | 7
COc1cccc(NC(=O)Nc2ccc(C)c(-c3ccc(C(=O)Nc4ccncc4)cc3)c2)c1 [GSK1398474] | 27 | 0 | 0 | 26 | 0 | 11 | 13 | 48 | 100 | 27 | 27 | 0 | 0 | 17 | 100 | 0 | 99.9 | 0 | 0 | 99.9
Cn1cncc1-c1cc2c(Nc3ccc(OCc4ccccc4)cc3)ncnc2cn1 [GW281179] | 0 | 0 | 0 | 0 | 11 | 0 | 21 | 0 | 16 | 0 | 9 | 20 | 4 | 0 | 24 | 0 | 0 | 0 | 0 | 0
O=C(Nc1n[nH]c2nc(-c3cccs3)c(Br)cc12)C1CCCC1 [SB-743341] | 0 | 0 | 9 | 0 | 46 | 54 | 56 | 32 | 74 | 0 | 9 | 20 | 2 | 12 | 0 | 5 | 5 | 61 | 0 | 0
CNc1nc(-c2ccc3c(N)n[nH]c3c2)cc(N2C[C@@H](C(=O)NC3CCCCC3)OC[C@H]2C)n1 [GSK2375584] | 0 | 0 | 0 | 24 | 0 | 10 | 21 | 0 | 35 | 79 | 13 | 25 | 3 | 13 | 0 | 0 | 4 | 34 | 0 | 9
CCc1ccc(-c2ccc3c(c2)-c2n[nH]cc2S(=O)(=O)N3C)cc1 | 0 | 0 | 0 | 0 | 0 | 0 | 0 | 0 | 7 | 4 | 0 | 0 | 0 | 0 | 0 | 0 | 0 | 0 | 0 | 0
Cn1cncc1C(=O)NC1CCN(c2ccnc(Nc3ccc(F)cc3)n2)C1 (stereo not shown) [GSK1379717] | 0 | 0 | 0 | 0 | 4 | 0 | 16 | 2 | 14 | 0 | 10 | 11 | 0 | 6 | 5 | 0 | 0 | 0 | 0 | 0
Nc1ncnc2occ(-c3ccc4c(c3)CCN4C(=O)Cc3cc(F)ccc3F)c12 [GSK2645446] | 0 | 0 | 0 | 12 | 2 | 0 | 2 | 0 | 50 | 0 | 12 | 10 | 0 | 0 | 14 | 0 | 0 | 0 | 0 | 5
Fc1ccc(-c2nc3n(c2-c2ccncc2)CCS3)cc1 [GI98581] | 42 | 0 | 0 | 0 | 12 | 0 | 20 | 0 | 16 | 36 | 11 | 16 | 0 | 0 | 92.7 | 0 | 91.9 | 0 | 0 | 81
O=C(Nc1n[nH]c2nc(-c3ccco3)c(Br)cc12)C1CCN(Cc2ccccc2)C1.O=C(O)[C@H](O)[C@@H](O)C(=O)O (stereo not shown) [SB-742034] | 12 | 0 | 0 | 8 | 86 | 83 | 76 | 7 | 30 | 18 | 0 | 27 | 3 | 4 | 16 | 13 | 0 | 2 | 0 | 4
CNC(=O)c1ccc(C)c(-n2c(C)cc(OCc3ccc(F)cc3F)c(Br)c2=O)c1 | 0 | 0 | 0 | 0 | 0 | 0 | 0 | 0 | 0 | 0 | 0 | 8 | 5 | 0 | 0 | 0 | 0 | 0 | 0 | 0
